{"source": "paper PMC5540273", "about": "(PLoS ONE, 2017);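 further: KINOMEscan kinase panel screen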"}
{"test_system": "MAP3K1", "details": "concentration: 1 μM, replicates: in singlicate; n = 1", "units": {"%Inh": "%"}}
{"smiles": "CS(=O)(=O)CCNCc1nc(-c2ccc3ncnc(Nc4ccc5c(cnn5Cc5ccccc5)c4)c3c2)cs1.Cl.Cl", "note": "[GW569716]", "%Inh": 12}
{"smiles": "Cc1ccccc1Cn1ccn2c(=O)cc(N3CCOCC3)nc12", "note": "[GSK2269905]", "%Inh": 2}
{"smiles": "CNc1nc(-c2ccc3c(N)n[nH]c3c2)cc(N2C[C@@H](C(=O)Nc3ccccc3)CC[C@H]2C)n1", "note": "[GSK2298859]", "%Inh": 0}
{"smiles": "Cc1ccc(NC(=O)Nc2ccccc2)cc1-c1ccc(C(=O)Nc2ccncc2)cc1", "note": "[GSK1398471]", "%Inh": 8}
{"smiles": "COc1ccc(Nc2nccc(N3CCC(NC(=O)C(C)c4ccc(Cl)cc4)CC3)n2)cc1", "note": "(stereo not shown) [GSK1379812]", "%Inh": 12}
{"smiles": "O=C(Nc1n[nH]c2nc(-c3ccco3)c(Br)cc12)C1CCN(Cc2ccccc2)C1.O=C(O)[C@H](O)[C@@H](O)C(=O)O", "note": "(stereo not shown) [SB-742034]", "%Inh": 18}
{"smiles": "COc1ccc(CSc2nnc(-c3ccc4ncsc4c3)o2)cc1C(F)(F)F", "%Inh": 0}
{"smiles": "COc1nccc(-c2c(-c3ccc(F)cc3)ncn2CCCN2CCOCC2)n1", "note": "[SB-282852]", "%Inh": 0}
{"smiles": "CSc1ccc(-c2nc3n(c2-c2ccncc2)CCC3)cc1", "note": "[SKF-105561]", "%Inh": 0}
{"smiles": "CC(C)c1ccc(O)cc1Nc1ccnc2ccc(C(F)(F)F)cc12", "note": "[GW482059]", "%Inh": 0}
{"smiles": "c1ccc(-c2ccnc3[nH]ccc23)cc1", "note": "[SB-693578]", "%Inh": 19}
{"smiles": "O=C(Nc1n[nH]c2cc(-c3ccsc3)ccc12)C1CC1", "note": "[SB-732932]", "%Inh": 23}
{"smiles": "Fc1ccc(-c2nn3cccc(F)c3c2-c2ccncc2)cc1", "note": "[GW475620]", "%Inh": 9}
{"smiles": "CNC(=O)c1ccc(C)c(-n2c(C)cc(OCc3ccc(F)cc3F)c(Br)c2=O)c1", "%Inh": 0}
{"smiles": "CCCCc1nn2ncccc2c1-c1ccnc(NC2CC2)n1", "note": "[GW684374]", "%Inh": 3}
{"smiles": "CC(=O)c1c(C)c2cnc(Nc3ccc(N4CCNCC4)cn3)nc2n(C2CCCC2)c1=O", "%Inh": 0}
{"smiles": "COC(=O)C(NC(=O)NC1CCN(c2ccnc(Nc3ccc(F)cc3)n2)C1)c1ccccc1", "note": "(stereo not shown) [GSK1379712]", "%Inh": 6}
{"smiles": "O=c1cc(N2CCOCC2)nc2n(Cc3ccccc3F)ccn12", "note": "[GSK2297428]", "%Inh": 2}
{"smiles": "COc1ccc(CSc2nnc(-c3ccc4nccn4c3)o2)cc1C(F)(F)F", "%Inh": 15}
{"smiles": "COc1cccc(NC(=O)Nc2ccc(C)c(-c3ccc(C(=O)Nc4ccncc4)cc3)c2)c1", "note": "[GSK1398474]", "%Inh": 13}
{"smiles": "O=C1NC(=O)C(c2ccc(Cl)cc2)=C1Nc1ccc(O)cc1", "note": "[SB-340867]", "%Inh": 0}
{"smiles": "COC(=O)c1cccc(NC(=O)NC2CCN(c3ccnc(Nc4ccc(OC)cc4)n3)C2)c1", "note": "(stereo not shown) [GSK1379746]", "%Inh": 0}
{"smiles": "Cc1c(Cn2c3ccccc3n3c(=O)cc(N4CCOCC4)nc23)cccc1C(F)(F)F", "note": "[GSK2306394]", "%Inh": 14}
{"smiles": "Nc1cccc(-c2ccc3c(N)n[nH]c3c2)n1", "note": "[GSK2192730]", "%Inh": 23}
{"test_system": "MAP3K2", "details": "concentration: 1 μM, replicates: in singlicate; n = 1", "units": {"%Inh": "%"}}
{"smiles": "Cn1cncc1C(=O)NC1CCN(c2ccnc(Nc3ccc(F)cc3)n2)C1", "note": "(stereo not shown) [GSK1379717]", "%Inh": 11}
{"smiles": "CC(C)c1cc(-c2ccc3c(N)n[nH]c3c2)nc(N)n1", "note": "[GSK2250882]", "%Inh": 2}
{"smiles": "COc1cccc(CNC(=O)NC2CCN(c3ccnc(Nc4ccc(F)cc4)n3)C2)c1", "note": "(stereo not shown) [GSK1379723]", "%Inh": 0}
{"smiles": "Cc1ccc(-c2nc(Nc3ccncc3)c3ccccc3n2)s1", "note": "[GSK189015]", "%Inh": 0}
{"smiles": "Nc1nccc(-c2c(-c3ccc(F)cc3)ncn2C2CCN(Cc3ccccc3)CC2)n1", "note": "[SB-219980]", "%Inh": 29}
{"smiles": "COc1cccc(C2=C(Nc3cc(Cl)c(O)c(Cl)c3)C(=O)NC2=O)c1", "note": "[SB-390767]", "%Inh": 0}
{"smiles": "Cc1ccc(NC(=O)Nc2ccc(Cl)c(C(F)(F)F)c2)cc1-c1ccc(C(=O)Nc2ccncc2)cc1", "note": "[GSK1398470]", "%Inh": 0}
{"smiles": "COc1ccc(Nc2nccc(N3CCC(NC(=O)c4cc5ccccc5s4)C3)n2)cc1", "note": "(stereo not shown) [GSK1379738]", "%Inh": 0}
{"smiles": "Cc1ccc(NC(=O)c2ccc(Cl)cc2)cc1-c1ccc(C(=O)Nc2ccncc2)cc1", "note": "[GSK1398467]", "%Inh": 0}
{"smiles": "FC(F)(F)c1ccccc1-c1cc(-c2c[nH]nc2-c2ccccn2)ccn1", "note": "[GW679396]", "%Inh": 0}
{"smiles": "CNc1cc(-c2ccc3c(N)n[nH]c3c2)nc(N)n1", "note": "[GSK2224810]", "%Inh": 0}
{"smiles": "Cc1nccc(-c2c(-c3ccc(F)cc3)ncn2CCCN2CCOCC2)n1.Cl", "note": "[SB-282975]", "%Inh": 17}
{"smiles": "CS(=O)(=O)CCNCc1nc(-c2ccc3ncnc(Nc4ccc(OCc5ccccc5)c(Cl)c4)c3c2)cs1.Cl", "note": "[GW582764]", "%Inh": 3}
{"smiles": "CS(=O)(=O)CCNCc1nc(-c2ccc3ncnc(Nc4ccc5c(cnn5Cc5ccccc5)c4)c3c2)cs1.Cl.Cl", "note": "[GW569716]", "%Inh": 1}
{"smiles": "Cc1ccccc1Cn1ccn2c(=O)cc(N3CCOCC3)nc12", "note": "[GSK2269905]", "%Inh": 0}
{"smiles": "CNc1nc(-c2ccc3c(N)n[nH]c3c2)cc(N2C[C@@H](C(=O)Nc3ccccc3)CC[C@H]2C)n1", "note": "[GSK2298859]", "%Inh": 0}
{"smiles": "Cc1ccc(NC(=O)Nc2ccccc2)cc1-c1ccc(C(=O)Nc2ccncc2)cc1", "note": "[GSK1398471]", "%Inh": 0}
{"smiles": "COc1ccc(Nc2nccc(N3CCC(NC(=O)C(C)c4ccc(Cl)cc4)CC3)n2)cc1", "note": "(stereo not shown) [GSK1379812]", "%Inh": 0}
{"smiles": "O=C(Nc1n[nH]c2nc(-c3ccco3)c(Br)cc12)C1CCN(Cc2ccccc2)C1.O=C(O)[C@H](O)[C@@H](O)C(=O)O", "note": "(stereo not shown) [SB-742034]", "%Inh": 21}
{"smiles": "COc1ccc(CSc2nnc(-c3ccc4ncsc4c3)o2)cc1C(F)(F)F", "%Inh": 0}
{"smiles": "COc1nccc(-c2c(-c3ccc(F)cc3)ncn2CCCN2CCOCC2)n1", "note": "[SB-282852]", "%Inh": 0}
{"smiles": "CSc1ccc(-c2nc3n(c2-c2ccncc2)CCC3)cc1", "note": "[SKF-105561]", "%Inh": 3}
{"smiles": "CC(C)c1ccc(O)cc1Nc1ccnc2ccc(C(F)(F)F)cc12", "note": "[GW482059]", "%Inh": 0}
{"smiles": "c1ccc(-c2ccnc3[nH]ccc23)cc1", "note": "[SB-693578]", "%Inh": 50}
{"smiles": "O=C(Nc1n[nH]c2cc(-c3ccsc3)ccc12)C1CC1", "note": "[SB-732932]", "%Inh": 17}
{"smiles": "Fc1ccc(-c2nn3cccc(F)c3c2-c2ccncc2)cc1", "note": "[GW475620]", "%Inh": 8}
{"smiles": "CNC(=O)c1ccc(C)c(-n2c(C)cc(OCc3ccc(F)cc3F)c(Br)c2=O)c1", "%Inh": 0}
{"smiles": "CCCCc1nn2ncccc2c1-c1ccnc(NC2CC2)n1", "note": "[GW684374]", "%Inh": 0}
{"smiles": "CC(=O)c1c(C)c2cnc(Nc3ccc(N4CCNCC4)cn3)nc2n(C2CCCC2)c1=O", "%Inh": 0}
{"smiles": "COC(=O)C(NC(=O)NC1CCN(c2ccnc(Nc3ccc(F)cc3)n2)C1)c1ccccc1", "note": "(stereo not shown) [GSK1379712]", "%Inh": 0}
{"smiles": "O=c1cc(N2CCOCC2)nc2n(Cc3ccccc3F)ccn12", "note": "[GSK2297428]", "%Inh": 0}
{"smiles": "COc1ccc(CSc2nnc(-c3ccc4nccn4c3)o2)cc1C(F)(F)F", "%Inh": 30}
{"smiles": "COc1cccc(NC(=O)Nc2ccc(C)c(-c3ccc(C(=O)Nc4ccncc4)cc3)c2)c1", "note": "[GSK1398474]", "%Inh": 0}
{"smiles": "O=C1NC(=O)C(c2ccc(Cl)cc2)=C1Nc1ccc(O)cc1", "note": "[SB-340867]", "%Inh": 0}
{"smiles": "COC(=O)c1cccc(NC(=O)NC2CCN(c3ccnc(Nc4ccc(OC)cc4)n3)C2)c1", "note": "(stereo not shown) [GSK1379746]", "%Inh": 0}
{"smiles": "Cc1c(Cn2c3ccccc3n3c(=O)cc(N4CCOCC4)nc23)cccc1C(F)(F)F", "note": "[GSK2306394]", "%Inh": 2}
{"smiles": "Nc1cccc(-c2ccc3c(N)n[nH]c3c2)n1", "note": "[GSK2192730]", "%Inh": 0}
